The sample as a whole holds a higher share of the strongest signals than the screen did.
Tests used:
Assay in all cases: glycan array binding signal (z-score within array); higher = stronger binding
Conditions in all cases: glycan notation: IUPAC condensed, linker removed
[1] = biological target: Gal(b1-4)GlcNAc(b1-3)Gal(b1-4)GlcNAc(b1-3)[Gal(b1-4)GlcNAc(b1-3)Gal(b1-4)GlcNAc(b1-6)]GalNAc
Summary of the method: (§1)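 Negative Z-scores can be read as non-binding. The Z-score is calculated within each array and then averaged across arrays of one protein sequence at different concentrations or buffers and across linkers. Arrays, 3228 in all, were curated from the Consortium for Functional Glycomics database and kept only where the protein sequence was available.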

Gal6S(b1-4)Glc = biological target: Gal6S(b1-4)Glc
Summary of the method: as §1

[2] = biological target: GalNAc(a1-3)GalNAc(b1-3)Gal(a1-4)Gal(b1-4)Glc
Summary of the method: as §1

GalNAc(b1-4)GlcNAc = biological target: GalNAc(b1-4)GlcNAc
Summary of the method: as §1

GlcA(b1-3)Gal = biological target: GlcA(b1-3)Gal
Summary of the method: as §1

GlcA(b1-6)Gal = biological target: GlcA(b1-6)Gal
Summary of the method: as §1

[3] = biological target: GlcNAc(b1-3)Gal(b1-4)GlcNAc(b1-3)Gal(b1-4)GlcNAc(b1-3)Gal(b1-4)GlcNAc(b1-2)[GlcNAc(b1-3)Gal(b1-4)GlcNAc(b1-3)Gal(b1-4)GlcNAc(b1-3)Gal(b1-4)GlcNAc(b1-6)]Man(a1-6)[GlcNAc(b1-3)Gal(b1-4)GlcNAc(b1-3)Gal(b1-4)GlcNAc(b1-3)Gal(b1-4)GlcNAc(b1-2)Man(a1-3)]Man(b1-4)GlcNAc(b1-4)[Fuc(a1-6)]GlcNAc
Summary of the method: as §1

[4] = biological target: GlcNAc(b1-3)Gal(b1-4)GlcNAc(b1-3)Gal(b1-4)GlcNAc(b1-3)Gal(b1-4)GlcNAc(b1-3)Gal(b1-4)GlcNAc(b1-2)Man(a1-3)[GlcNAc(b1-3)Gal(b1-4)GlcNAc(b1-3)Gal(b1-4)GlcNAc(b1-3)Gal(b1-4)GlcNAc(b1-3)Gal(b1-4)GlcNAc(b1-2)Man(a1-6)]Man(b1-4)GlcNAc(b1-4)[Fuc(a1-6)]GlcNAc
Summary of the method: as §1

Kdn(a2-3)Gal(b1-4)Glc = biological target: Kdn(a2-3)Gal(b1-4)Glc
Summary of the method: as §1

[5] = biological target: Man(a1-2)Man(a1-2)Man(a1-3)Man
Summary of the method: as §1

[6] = biological target: Man(a1-2)Man(a1-3)[Man(a1-2)Man(a1-6)]Man(a1-6)[Man(a1-2)Man(a1-2)Man(a1-3)]Man(b1-4)GlcNAc(b1-4)GlcNAc
Summary of the method: as §1

Man(a1-3)[Man(a1-6)]Man = biological target: Man(a1-3)[Man(a1-6)]Man
Summary of the method: as §1

[7] = biological target: Neu5Ac(a2-3)Gal(b1-3)GlcNAc(b1-6)GalNAc
Summary of the method: as §1

[8] = biological target: Neu5Ac(a2-3)Gal(b1-4)GlcNAc(b1-3)Gal(b1-4)GlcNAc(b1-2)Man(a1-3)[Neu5Ac(a2-3)Gal(b1-4)GlcNAc(b1-3)Gal(b1-4)GlcNAc(b1-2)Man(a1-6)]Man(b1-4)GlcNAc(b1-4)GlcNAc
Summary of the method: as §1

[9] = biological target: Neu5Ac(a2-3)Gal(b1-4)GlcNAc(b1-6)[Neu5Ac(a2-3)Gal(b1-3)]GalNAc
Summary of the method: as §1

[10] = biological target: Neu5Ac(a2-6)Gal(b1-3)GlcNAc(b1-3)[Gal(b1-4)GlcNAc(b1-6)]Gal(b1-4)Glc
Summary of the method: as §1

Neu5Ac(a2-6)Gal(b1-4)Glc = biological target: Neu5Ac(a2-6)Gal(b1-4)Glc
Summary of the method: as §1

[11] = biological target: Neu5Ac(a2-6)Gal(b1-4)GlcNAc(b1-2)Man(a1-3)Man(b1-4)GlcNAc(b1-4)GlcNAc
Summary of the method: as §1

[12] = biological target: Neu5Ac(a2-6)Gal(b1-4)GlcNAc(b1-2)[Neu5Ac(a2-6)Gal(b1-4)GlcNAc(b1-4)]Man(a1-3)[GlcNAc(b1-4)][Neu5Ac(a2-6)Gal(b1-4)GlcNAc(b1-4)Man(a1-6)]Man(b1-4)GlcNAc(b1-4)GlcNAc
Summary of the method: as §1

[13] = biological target: Neu5Ac(a2-6)Gal(b1-4)GlcNAc(b1-6)[Gal(b1-3)GlcNAc(b1-3)]Gal(b1-4)Glc
Summary of the method: as §1

[14] = biological target: Neu5Ac(a2-6)GalNAc(b1-4)GlcNAc6S
Summary of the method: as §1

[15] = biological target: Neu5Ac(a2-8)Neu5Ac(a2-3)Gal(b1-3)GalNAc(b1-4)[Neu5Ac(a2-3)]Gal(b1-4)Glc
Summary of the method: as §1

[16] = biological target: Neu5Ac(a2-8)Neu5Ac(a2-3)[GalNAc(b1-4)]Gal(b1-4)Glc
Summary of the method: as §1

[17] = biological target: Neu5Ac(a2-8)Neu5Ac(a2-8)Neu5Ac(a2-3)[GalNAc(b1-4)]Gal(b1-4)Glc
Summary of the method: as §1

[18] = biological target: Neu5Gc(a2-3)Gal(b1-4)GlcNAc(b1-3)Gal(b1-4)GlcNAc(b1-2)Man(a1-3)[Neu5Gc(a2-3)Gal(b1-4)GlcNAc(b1-3)Gal(b1-4)GlcNAc(b1-2)Man(a1-6)]Man(b1-4)GlcNAc(b1-4)GlcNAc
Summary of the method: as §1

[19] = biological target: Neu5Gc(a2-6)Gal(b1-4)GlcNAc
Summary of the method: as §1

[20] = biological target: Neu5Gc(a2-8)Neu5Gc(a2-3)Gal(b1-4)GlcNAc(b1-3)Gal(b1-4)GlcNAc
Summary of the method: as §1

[21] = biological target: Neu5Gc(b2-6)Gal(b1-4)GlcNAc
Summary of the method: as §1

B1: a L Fucosidase (Streptosporangium roseum), D2B1P1_STRRD (protein)
chain: MRRKLLLVPAVGLLVIGSIFATQPVASADTPPVYEPTVESLNSHPVPQWFNDDKFGIFIHWGAYSVPAWGPRGSYAEWYGNYMNAGGSATNAHHKATYGQDFNYDAFLQQWKAEKFDPADWVKLFKDAGAKYFVLTSKHHEGMALWDSKSSGRDSVDLGPGRDLAKELFDAARKDEAKLKAGFYYSLYEWYNPAYTGRPATNPYTGAEIPYTGAPGGGDYVKDYMLPQMRELIDGYDPDIIWCDGQWEKPASYWNTAGVIADYYNKALNSGKEVAVANRCKIQSGNLDSPELDFQTPEYTVKPDIDPVKWESSRGIAHSYGYNQNEPEEDHLTSDQLVDSLVDIVSKNGNLLLDIGPKADGTIPEIQRQRLLDIGAWLKANGEAIYGTTYWNRAEEKGGPDDVRYTAKDATLYATALKWPGEQLTLGADLPVDHSTRITMLGSGARLSWSRDEQGRVVVNTPQEAGKHAYVFKIETPGVRSLLRTSSSLAKEIAPGRTISGELTVTNPGKRHTPATKLSLTVPQGWTATLGAPRVRPLGPGESVKVPISVSAPEGVAPAPYTLGLYQRTGRMGTTTALPLTVNRPNLSLGKPATQKSTGYDAPASRAVDGNTGGDWSAGSTTHTAEPEKQAWWQVDLGASARLDSVDVWNRLDCCADRLKDFWVMASDQPFTTDDLDQARTAPGVTAVHVGEQAGSPSKVKLPEGTRGRYVRIQLASPSNPLSLAEVQVRGSMARPNLSLGKPATQKSTGYDAPASRAVDGNTGGDWSAGSTTHTAEPEKQAWWQVDLGASARLDSVDVWNRLDCCADRLKDFWVMASDQPFTTDDLDQARTAPGVTAVHVGEQAGSPSKVKLPEGTRGRYVRIQLASPSNPLSLAEVQVRLEHHHHHHS
- glycan array binding signal (z-score) [1]: -0.245
- glycan array binding signal (z-score) (Gal6S(b1-4)Glc): -0.356
- glycan array binding signal (z-score) [2]: -0.338
- glycan array binding signal (z-score) (GalNAc(b1-4)GlcNAc): -0.528
- glycan array binding signal (z-score) (GlcA(b1-3)Gal): -0.445
- glycan array binding signal (z-score) (GlcA(b1-6)Gal): -0.444
- glycan array binding signal (z-score) [3]: -0.512
- glycan array binding signal (z-score) [4]: 1.09
- glycan array binding signal (z-score) (Kdn(a2-3)Gal(b1-4)Glc): -0.16
- glycan array binding signal (z-score) [5]: -0.582
- glycan array binding signal (z-score) [6]: -0.104
- glycan array binding signal (z-score) (Man(a1-3)[Man(a1-6)]Man): 0.008
- glycan array binding signal (z-score) [7]: -0.493
- glycan array binding signal (z-score) [8]: 0.456
- glycan array binding signal (z-score) [9]: -0.417
- glycan array binding signal (z-score) [10]: -0.585
- glycan array binding signal (z-score) (Neu5Ac(a2-6)Gal(b1-4)Glc): -0.462
- glycan array binding signal (z-score) [11]: -0.533
- glycan array binding signal (z-score) [12]: -0.202
- glycan array binding signal (z-score) [13]: -0.507
- glycan array binding signal (z-score) [14]: -0.481
- glycan array binding signal (z-score) [15]: -0.521
- glycan array binding signal (z-score) [16]: -0.558
- glycan array binding signal (z-score) [17]: -0.388
- glycan array binding signal (z-score) [18]: 0.548
- glycan array binding signal (z-score) [19]: -0.317
- glycan array binding signal (z-score) [20]: -0.268
- glycan array binding signal (z-score) [21]: -0.474

From the supplement of paper PMC8728848
